The panel holds about 83,000 compounds, 20% with a hit somewhere; the sample as a whole holds those more often.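 Growth was measured after 48 h exposure to one concentration of compound in 96-well plates. Values under 10 count as active.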 Active and inactive are the calls of the source.
Columns and labels:
Assay in all cases: NCI-60 one-dose screen, 48 h (100 = growth as untreated, 0 = no growth, -100 = all killed)
Conditions in all cases: 10 µM unless noted
NCI-H23 lung = tested on: NCI-H23 lung
NCI-H226 lung = tested on: NCI-H226 lung
NCI-H322M lung = tested on: NCI-H322M lung
HOP-62 NSCLC = tested on: HOP-62 NSCLC
NCI-H460 lung = tested on: NCI-H460 lung
NCI-H522 lung = tested on: NCI-H522 lung
A549/ATCC NSCLC = tested on: A549/ATCC NSCLC
786-0 renal = tested on: 786-0 renal
COLO 205 colon = tested on: COLO 205 colon
DU-145 prostate = tested on: DU-145 prostate
K-562 leukemia = tested on: K-562 leukemia
MALME-3M melanoma = tested on: MALME-3M melanoma
MDA-MB-231 breast = tested on: MDA-MB-231 breast
RXF 393 renal = tested on: RXF 393 renal
SF-268 CNS = tested on: SF-268 CNS
SF-539 CNS = tested on: SF-539 CNS
UACC-257 melanoma = tested on: UACC-257 melanoma
M14 melanoma = tested on: M14 melanoma
HCT-15 colon = tested on: HCT-15 colon
SF-295 CNS = tested on: SF-295 CNS

Measured: growth

CCOC(Cc1c(N)[nH]c(=S)[nH]c1=O)OCC
inactive: NCI-H23 lung 104% | NCI-H226 lung 96.8% | NCI-H322M lung 98.9% | HOP-62 NSCLC 102% | NCI-H460 lung 114% | NCI-H522 lung 93% | A549/ATCC NSCLC 104% | 786-0 renal 109% | COLO 205 colon 105% | DU-145 prostate 115% | K-562 leukemia 98.5% | MALME-3M melanoma 99.5% | MDA-MB-231 breast 111% | RXF 393 renal 108% | SF-268 CNS 111% | SF-539 CNS 99.4% | UACC-257 melanoma 103% | M14 melanoma 105% | HCT-15 colon 106%

CC1CC(C)/C(=N/NC(N)=O)C(C(O)CC2CCC(=O)NC2=O)C1 (centres undefined)
inactive: NCI-H23 lung 36.1% | NCI-H226 lung 42.3% | NCI-H322M lung 14.4% | HOP-62 NSCLC 49.3% | NCI-H460 lung 31.7% | NCI-H522 lung 18% | A549/ATCC NSCLC 27.7% | 786-0 renal 25% | COLO 205 colon 42.1% | DU-145 prostate 37.4% | K-562 leukemia 40.8% | MALME-3M melanoma 35.6% | MDA-MB-231 breast 46.9% | RXF 393 renal 38.2% | SF-268 CNS 34.1% | UACC-257 melanoma 54.9% | M14 melanoma 34.1% | HCT-15 colon 37.8%
active: SF-295 CNS -9.66%

COc1cc2c(cc1OCCCCCn1c(-c3ccc(OCc4ccccc4)cc3)nc3cc(N4CCOCC4)ccc31)N=C[C@@H]1CCCN1C2=O
inactive: NCI-H23 lung 15.5% | NCI-H322M lung 27.8% | HOP-62 NSCLC 20% | DU-145 prostate 29.7% | K-562 leukemia 36.1% | SF-268 CNS 14.6% | SF-539 CNS 11%
active: NCI-H226 lung -41.1% | NCI-H460 lung -3.28% | NCI-H522 lung -4.59% | A549/ATCC NSCLC 6.91% | 786-0 renal -22.5% | COLO 205 colon -14% | MALME-3M melanoma -29.7% | MDA-MB-231 breast 9.63% | RXF 393 renal -26.7% | SF-295 CNS 7.34% | M14 melanoma 9.2% | HCT-15 colon -22.7%

COc1ccc(-n2nnc(C(=O)O)c2-c2cc(OC)c(OC)c(OC)c2)cc1
inactive: NCI-H23 lung 103% | NCI-H226 lung 104% | NCI-H322M lung 108% | HOP-62 NSCLC 114% | NCI-H460 lung 106% | NCI-H522 lung 83.6% | A549/ATCC NSCLC 100% | 786-0 renal 99.7% | COLO 205 colon 104% | DU-145 prostate 116% | K-562 leukemia 95.1% | MALME-3M melanoma 112% | MDA-MB-231 breast 122% | RXF 393 renal 105% | SF-268 CNS 115% | SF-539 CNS 103% | UACC-257 melanoma 102% | M14 melanoma 104% | HCT-15 colon 101%

CSc1nc2c(c(=O)[nH]1)C(c1ccc(Cl)cc1)C1=C(N2)/C(=C/c2ccc(Cl)cc2)CNC1 (centres undefined)
active: HOP-62 NSCLC -2.54% | K-562 leukemia 8.37%
inactive: NCI-H23 lung 69% | NCI-H226 lung 78.9% | NCI-H322M lung 64.1% | NCI-H460 lung 37.3% | NCI-H522 lung 79.3% | A549/ATCC NSCLC 32.2% | 786-0 renal 88.4% | COLO 205 colon 29.2% | DU-145 prostate 39.3% | MALME-3M melanoma 91.9% | MDA-MB-231 breast 40.4% | RXF 393 renal 52.3% | SF-268 CNS 10.1% | SF-295 CNS 69.3% | UACC-257 melanoma 81.9% | M14 melanoma 64.1% | HCT-15 colon 13.5%

CN(C)c1ccc2c(c1)/C(=N/O)c1ccccc1-2
inactive: NCI-H23 lung 89% | NCI-H226 lung 91.8% | NCI-H322M lung 113% | HOP-62 NSCLC 92.2% | NCI-H460 lung 97.2% | NCI-H522 lung 89% | A549/ATCC NSCLC 84.2% | 786-0 renal 104% | COLO 205 colon 103% | DU-145 prostate 105% | K-562 leukemia 29.7% | MALME-3M melanoma 87.9% | MDA-MB-231 breast 89.8% | RXF 393 renal 81% | SF-268 CNS 78.3% | SF-539 CNS 60% | UACC-257 melanoma 81.6% | M14 melanoma 69.7% | HCT-15 colon 78.7%

CN(C)c1nc(-c2ccco2)n2nc(-c3ccco3)cc2n1
inactive: NCI-H23 lung 87.9% | NCI-H226 lung 87.1% | NCI-H322M lung 94% | HOP-62 NSCLC 90.6% | NCI-H460 lung 95.5% | NCI-H522 lung 94.8% | A549/ATCC NSCLC 92.9% | 786-0 renal 97.2% | COLO 205 colon 116% | DU-145 prostate 121% | K-562 leukemia 101% | MALME-3M melanoma 131% | MDA-MB-231 breast 74.2% | RXF 393 renal 106% | SF-268 CNS 118% | SF-539 CNS 94.7% | UACC-257 melanoma 106% | M14 melanoma 99.7% | HCT-15 colon 78.1%

C[n+]1ccc(C#N)c2ccccc21
inactive: NCI-H23 lung 94.7% | NCI-H226 lung 93.3% | NCI-H322M lung 98% | HOP-62 NSCLC 94.4% | NCI-H460 lung 109% | NCI-H522 lung 68.2% | A549/ATCC NSCLC 106% | 786-0 renal 90.2% | COLO 205 colon 48.8% | DU-145 prostate 91.8% | K-562 leukemia 84.8% | MALME-3M melanoma 26.7% | MDA-MB-231 breast 101% | RXF 393 renal 78.8% | SF-268 CNS 92% | SF-539 CNS 99.5% | UACC-257 melanoma 110% | M14 melanoma 98.6% | HCT-15 colon 88.4%

COc1ccc(-c2nn(-c3cccc(Cl)c3)cc2C2CC(c3ccccc3)=NN2C(C)=O)cc1 (centres undefined)
inactive: NCI-H23 lung 84.2% | NCI-H226 lung 37.9% | NCI-H322M lung 76.8% | NCI-H460 lung 39.6% | NCI-H522 lung 60.9% | A549/ATCC NSCLC 67.6% | 786-0 renal 72.2% | COLO 205 colon 81.6% | DU-145 prostate 72.2% | K-562 leukemia 96.1% | MALME-3M melanoma 46.8% | MDA-MB-231 breast 72.9% | RXF 393 renal 54.4% | SF-268 CNS 66.9% | SF-539 CNS 50.6% | UACC-257 melanoma 86.2% | M14 melanoma 89.2% | HCT-15 colon 86%
active: HOP-62 NSCLC -18.1%

Oc1[nH]c2ccccc2c1/C=c1/ccc2c(c1)N=C(c1cc(F)cc(F)c1)N=2
inactive: NCI-H23 lung 64.3% | NCI-H226 lung 85.4% | NCI-H322M lung 83.1% | HOP-62 NSCLC 101% | NCI-H460 lung 56.9% | NCI-H522 lung 59.7% | A549/ATCC NSCLC 66.5% | 786-0 renal 64.2% | COLO 205 colon 96% | DU-145 prostate 72.1% | K-562 leukemia 12.8% | MALME-3M melanoma 101% | MDA-MB-231 breast 53.8% | RXF 393 renal 78.5% | SF-268 CNS 80.8% | SF-539 CNS 90.7% | UACC-257 melanoma 98.7% | M14 melanoma 58.2% | HCT-15 colon 31.5%

COc1ccc(-c2oc3cc(O)c(OC)c(O)c3c(=O)c2OC)cc1O
active: NCI-H460 lung 1.5% | NCI-H522 lung -30.3% | DU-145 prostate -18.4% | K-562 leukemia 8.02% | RXF 393 renal 7.24% | SF-539 CNS -16% | M14 melanoma -24.8%
inactive: NCI-H23 lung 16.1% | NCI-H226 lung 73.5% | NCI-H322M lung 46.7% | HOP-62 NSCLC 43% | A549/ATCC NSCLC 19.7% | 786-0 renal 23.2% | COLO 205 colon 101% | MALME-3M melanoma 38.9% | MDA-MB-231 breast 11.1% | SF-268 CNS 13.6% | UACC-257 melanoma 53.4% | HCT-15 colon 17.3%

O=[N+]([O-])c1cnc(Sc2ccncn2)c([N+](=O)[O-])c1
inactive: NCI-H23 lung 103% | NCI-H226 lung 99.6% | NCI-H322M lung 108% | HOP-62 NSCLC 99.3% | NCI-H460 lung 100% | A549/ATCC NSCLC 97.6% | 786-0 renal 106% | DU-145 prostate 109% | MDA-MB-231 breast 91.1% | RXF 393 renal 94.3% | SF-268 CNS 101% | SF-539 CNS 97.7% | M14 melanoma 97.2%
active: NCI-H522 lung -83.1% | COLO 205 colon -11.8% | K-562 leukemia -46.9% | MALME-3M melanoma -53% | UACC-257 melanoma -9.5% | HCT-15 colon 0.0905%

COc1cc(/C=C2\CCC/C(=C\c3ccc(OCC4CO4)c(OC)c3)C2=O)ccc1OCC1CO1 (centres undefined)
inactive: NCI-H23 lung 57.8% | NCI-H226 lung 86.2% | NCI-H322M lung 85.1% | HOP-62 NSCLC 28.9% | NCI-H522 lung 24.3% | A549/ATCC NSCLC 21.3% | 786-0 renal 65.2% | COLO 205 colon 33.8% | MALME-3M melanoma 26.2% | MDA-MB-231 breast 13.1% | SF-539 CNS 25.2% | UACC-257 melanoma 35.1% | HCT-15 colon 14.4%
active: NCI-H460 lung 8.96% | DU-145 prostate 7.14% | K-562 leukemia -3.49% | RXF 393 renal 4.7% | SF-268 CNS 1.73% | M14 melanoma 2.79%

CN(CC(=O)Nc1nc2ccccc2[nH]1)S(=O)(=O)c1ccc(Cl)cc1
inactive: NCI-H23 lung 126% | NCI-H226 lung 81.7% | NCI-H322M lung 98.3% | HOP-62 NSCLC 69.4% | NCI-H460 lung 45.3% | NCI-H522 lung 80.6% | A549/ATCC NSCLC 111% | 786-0 renal 91.9% | COLO 205 colon 95.6% | DU-145 prostate 89.9% | K-562 leukemia 95.7% | MALME-3M melanoma 100% | MDA-MB-231 breast 99.6% | RXF 393 renal 122% | SF-268 CNS 67% | SF-295 CNS 38.4% | SF-539 CNS 88.5% | M14 melanoma 95.7% | HCT-15 colon 90.8%

O=C(O)c1ccccc1C(=O)OC1CCCC2CCCC21 (centres undefined)
inactive: NCI-H23 lung 95.1% | NCI-H226 lung 101% | NCI-H322M lung 115% | HOP-62 NSCLC 98.2% | NCI-H460 lung 112% | NCI-H522 lung 107% | A549/ATCC NSCLC 101% | 786-0 renal 116% | COLO 205 colon 117% | DU-145 prostate 103% | K-562 leukemia 102% | MALME-3M melanoma 133% | MDA-MB-231 breast 121% | RXF 393 renal 104% | SF-268 CNS 106% | SF-539 CNS 102% | UACC-257 melanoma 105% | M14 melanoma 115% | HCT-15 colon 92.1%

Fc1ccc(-c2nnc(/C=C/c3cn(-c4ccccc4)nc3-c3ccccc3)o2)cc1
inactive: NCI-H23 lung 88% | NCI-H226 lung 92.8% | NCI-H322M lung 95.5% | HOP-62 NSCLC 87.4% | NCI-H460 lung 78.6% | NCI-H522 lung 85.3% | A549/ATCC NSCLC 75.2% | 786-0 renal 89.8% | COLO 205 colon 94.2% | DU-145 prostate 110% | K-562 leukemia 107% | MALME-3M melanoma 88.9% | MDA-MB-231 breast 94.2% | RXF 393 renal 105% | SF-268 CNS 103% | SF-295 CNS 94.4% | SF-539 CNS 89.1% | M14 melanoma 93.1% | HCT-15 colon 96.1%

— PubChem BioAssay (NCI)
